Molecules are shown by their SMILES.

The assay has as its system WHIM30 (cells of a triple-negative basal-like breast cancer xenograft). As to the kind of experiment: cell viability of combination (% of vehicle); higher = less cytotoxic. The note with it: 1 µM; 72 h; partner dose: 10 nM. Here is the method: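 PDX cells were treated for 72 h with each drug at 1 µM plus carfilzomib (10 nM; 100 nM for WHIM2). Luciferase viability is expressed as percent of vehicle.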
For `CSc1ccc2c(c1)N(CCC1CCCCN1C)c1ccccc1S2.Cl` (stereo not given) [Thioridazine HCl] + CC(C)C[C@H](NC(=O)[C@H](CCc1ccccc1)NC(=O)CN1CCOCC1)C(=O)N[C@@H](Cc1ccccc1)C(=O)N[C@@H](CC(C)C)C(=O)[C@@]1(C)CO1 [Carfilzomib], the “cell viability of combination” value came to 17.7.
For `Cc1cn(-c2cc(NC(=O)c3ccc(C)c(Nc4nccc(-c5cccnc5)n4)c3)cc(C(F)(F)F)c2)cn1` [Nilotinib(AMN-107)] + CC(C)C[C@H](NC(=O)[C@H](CCc1ccccc1)NC(=O)CN1CCOCC1)C(=O)N[C@@H](Cc1ccccc1)C(=O)N[C@@H](CC(C)C)C(=O)[C@@]1(C)CO1 [Carfilzomib] the value was 22.2; for `COc1cccc2c1C(=O)c1c(O)c3c(c(O)c1C2=O)CC(O)(C(=O)CO)CC3OC1CC(N)C(O)C(C)O1` (stereo not given) [Doxorubicin] + CC(C)C[C@H](NC(=O)[C@H](CCc1ccccc1)NC(=O)CN1CCOCC1)C(=O)N[C@@H](Cc1ccccc1)C(=O)N[C@@H](CC(C)C)C(=O)[C@@]1(C)CO1 [Carfilzomib], 8.32; for `COc1cc(Nc2c(C#N)cnc3cc(OCCCN4CCN(C)CC4)c(OC)cc23)c(Cl)cc1Cl` [Bosutinib (SKI-606)] + CC(C)C[C@H](NC(=O)[C@H](CCc1ccccc1)NC(=O)CN1CCOCC1)C(=O)N[C@@H](Cc1ccccc1)C(=O)N[C@@H](CC(C)C)C(=O)[C@@]1(C)CO1 [Carfilzomib], 20.9.
For `CN(C)CCOc1ccc(C(=C(CCCl)c2ccccc2)c2ccccc2)cc1.O=C(O)CC(O)(CC(=O)O)C(=O)O` [Toremifene Citrate] + CC(C)C[C@H](NC(=O)[C@H](CCc1ccccc1)NC(=O)CN1CCOCC1)C(=O)N[C@@H](Cc1ccccc1)C(=O)N[C@@H](CC(C)C)C(=O)[C@@]1(C)CO1 [Carfilzomib] the value was 17.1; for `Nc1ccc2cc3ccc([NH3+])cc3nc2c1.Nc1ccc2cc3ccc([NH3+])cc3nc2c1.O=S(=O)([O-])[O-]` [Proflavine Hemisulfate] + CC(C)C[C@H](NC(=O)[C@H](CCc1ccccc1)NC(=O)CN1CCOCC1)C(=O)N[C@@H](Cc1ccccc1)C(=O)N[C@@H](CC(C)C)C(=O)[C@@]1(C)CO1 [Carfilzomib], 11.2.
Next, `Cc1nc(NC(=O)N2CCCC2C(N)=O)sc1-c1ccnc(C(C)(C)C(F)(F)F)c1` (stereo not given) + CC(C)C[C@H](NC(=O)[C@H](CCc1ccccc1)NC(=O)CN1CCOCC1)C(=O)N[C@@H](Cc1ccccc1)C(=O)N[C@@H](CC(C)C)C(=O)[C@@]1(C)CO1 [Carfilzomib]: 20; `COc1cc2c(Oc3ccc4[nH]c(C)cc4c3F)ncnc2cc1OCCCN1CCCC1` [Cediranib (AZD217)] + CC(C)C[C@H](NC(=O)[C@H](CCc1ccccc1)NC(=O)CN1CCOCC1)C(=O)N[C@@H](Cc1ccccc1)C(=O)N[C@@H](CC(C)C)C(=O)[C@@]1(C)CO1 [Carfilzomib]: 11.6.
Turning to `CO[C@H]1C[C@@H]2CC[C@@H](C)[C@@](O)(O2)C(=O)C(=O)N2CCCC[C@H]2C(=O)O[C@H]([C@H](C)C[C@@H]2CC[C@@H](O)[C@H](OC)C2)CC(=O)[C@H](C)/C=C(\C)[C@@H](O)[C@@H](OC)C(=O)[C@H](C)C[C@H](C)/C=C/C=C/C=C/1C` [Rapamycin (Sirolimus)] + CC(C)C[C@H](NC(=O)[C@H](CCc1ccccc1)NC(=O)CN1CCOCC1)C(=O)N[C@@H](Cc1ccccc1)C(=O)N[C@@H](CC(C)C)C(=O)[C@@]1(C)CO1 [Carfilzomib], the “cell viability of combination” value was 25.8.
For `COc1ccc2c(O[C@H]3CC4C(=O)N(C)CCCC/C=C\[C@H]5C[C@@]5(C(=O)NS(=O)(=O)C5CC5)NC(=O)[C@@H]4C3)cc(-c3nc(C(C)C)cs3)nc2c1C` (stereo not given in full) [Simeprevir] + CC(C)C[C@H](NC(=O)[C@H](CCc1ccccc1)NC(=O)CN1CCOCC1)C(=O)N[C@@H](Cc1ccccc1)C(=O)N[C@@H](CC(C)C)C(=O)[C@@]1(C)CO1 [Carfilzomib], the “cell viability of combination” value was 22.1.
For `CC1(C)Cc2c(-c3ccccc3)c(-c3ccc(Cl)cc3)c(CC(=O)O)n2C1` [Licofelone] + CC(C)C[C@H](NC(=O)[C@H](CCc1ccccc1)NC(=O)CN1CCOCC1)C(=O)N[C@@H](Cc1ccccc1)C(=O)N[C@@H](CC(C)C)C(=O)[C@@]1(C)CO1 [Carfilzomib], the “cell viability of combination” value was 18.6.
For `COC1=C(OC)C(=O)C(CCCCCCCCCCO)=C(C)C1=O` [Idebenone] + CC(C)C[C@H](NC(=O)[C@H](CCc1ccccc1)NC(=O)CN1CCOCC1)C(=O)N[C@@H](Cc1ccccc1)C(=O)N[C@@H](CC(C)C)C(=O)[C@@]1(C)CO1 [Carfilzomib] the value was 17.5; for `Nc1ncn(C2OC(CO)C(O)C2O)c(=O)n1` (stereo not given) [5-Azacytidine] + CC(C)C[C@H](NC(=O)[C@H](CCc1ccccc1)NC(=O)CN1CCOCC1)C(=O)N[C@@H](Cc1ccccc1)C(=O)N[C@@H](CC(C)C)C(=O)[C@@]1(C)CO1 [Carfilzomib], 20.7.
On to `CCN(CC)CCCC(C)Nc1ccnc2cc(Cl)ccc12.O=P(O)(O)O.O=P(O)(O)O` (stereo not given) [Chloroquine diphosphate] + CC(C)C[C@H](NC(=O)[C@H](CCc1ccccc1)NC(=O)CN1CCOCC1)C(=O)N[C@@H](Cc1ccccc1)C(=O)N[C@@H](CC(C)C)C(=O)[C@@]1(C)CO1 [Carfilzomib], for which the “cell viability of combination” value was 13.5.
As for `Cc1cc(-n2c(=O)[nH]c(=O)n(C)c2=O)ccc1Oc1ccc(SC(F)(F)F)cc1` [Toltrazuril] + CC(C)C[C@H](NC(=O)[C@H](CCc1ccccc1)NC(=O)CN1CCOCC1)C(=O)N[C@@H](Cc1ccccc1)C(=O)N[C@@H](CC(C)C)C(=O)[C@@]1(C)CO1 [Carfilzomib], the “cell viability of combination” value turned out to be 19.3.
For `CN(C)c1ccc(C(=C2C=CC(=[N+](C)C)C=C2)c2ccc(N(C)C)cc2)cc1.[Cl-]` [Crystal Violet] + CC(C)C[C@H](NC(=O)[C@H](CCc1ccccc1)NC(=O)CN1CCOCC1)C(=O)N[C@@H](Cc1ccccc1)C(=O)N[C@@H](CC(C)C)C(=O)[C@@]1(C)CO1 [Carfilzomib] the value was 6; for `CO[C@H]1C[C@@H]2CC[C@@H](C)[C@@](O)(O2)C(=O)C(=O)N2CCCC[C@H]2C(=O)O[C@H]([C@H](C)C[C@@H]2CC[C@@H](OC(=O)C(C)(CO)CO)[C@H](OC)C2)CC(=O)[C@H](C)/C=C(\C)[C@@H](O)[C@@H](OC)C(=O)[C@H](C)C[C@H](C)/C=C/C=C/C=C/1C` [Temsirolimus] + CC(C)C[C@H](NC(=O)[C@H](CCc1ccccc1)NC(=O)CN1CCOCC1)C(=O)N[C@@H](Cc1ccccc1)C(=O)N[C@@H](CC(C)C)C(=O)[C@@]1(C)CO1 [Carfilzomib], 23.9; for `CCCCCOc1ccc(-c2ccc(-c3ccc(C(=O)N[C@H]4C[C@@H](O)[C@@H](O)NC(=O)[C@@H]5[C@@H](O)[C@@H](C)CN5C(=O)[C@H]([C@@H](C)O)NC(=O)[C@H]([C@H](O)[C@@H](O)c5ccc(O)cc5)NC(=O)[C@@H]5C[C@@H](O)CN5C(=O)[C@H]([C@@H](C)O)NC4=O)cc3)cc2)cc1` [Anidulafungin] + CC(C)C[C@H](NC(=O)[C@H](CCc1ccccc1)NC(=O)CN1CCOCC1)C(=O)N[C@@H](Cc1ccccc1)C(=O)N[C@@H](CC(C)C)C(=O)[C@@]1(C)CO1 [Carfilzomib], 16.7.
Next, `CC(C)CC(NC(=O)C(NC(=O)c1cccc(-c2ccccc2)n1)C(C)O)B(O)O` (stereo not given) + CC(C)C[C@H](NC(=O)[C@H](CCc1ccccc1)NC(=O)CN1CCOCC1)C(=O)N[C@@H](Cc1ccccc1)C(=O)N[C@@H](CC(C)C)C(=O)[C@@]1(C)CO1 [Carfilzomib]: 8.71; `CN1CCCC1CCOC(C)(c1ccccc1)c1ccc(Cl)cc1.O=C(O)C=CC(=O)O` (stereo not given) [Clemastine Fumarate] + CC(C)C[C@H](NC(=O)[C@H](CCc1ccccc1)NC(=O)CN1CCOCC1)C(=O)N[C@@H](Cc1ccccc1)C(=O)N[C@@H](CC(C)C)C(=O)[C@@]1(C)CO1 [Carfilzomib]: 15.5.

The values above are taken from the supplement of paper PMC6992640.
